The panel holds about 83,000 compounds, 20% with a hit somewhere; the sample as a whole holds those more often.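 Cell lines were cultured in 96-well plates, exposed to a single compound concentration, and assessed for percent growth 48 hours later.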 A number with no mark means an inactive call. Activity calls are given as the source filed them.
What follows are compounds tested on CCRF-CEM leukemia (assay: NCI-60 one-dose screen, 48 h (100 = growth as untreated, 0 = no growth, -100 = all killed)). Details: 10 µM unless noted.
Protocol: Growth inhibition of the CCRF-CEM human tumor cell line is measured as a screen for anti-cancer activity. Cells are grown in 96 well plates and exposed to the test compound for 48 hours. Compounds are tested at a single concentration, which is 10^-5 M for most compounds. The reported endpoint is percent growth (GI% or GIPRCNT), where numbers from 0 - 100% represent growth inhibition, and numbers from -100% - 0 represent cell death. For example, a value of 40 represents 60% growth inhibition. A value of 0 means no net growth occurred over the course of the experiment. A value of -40 indicates 40% of cells at the beginning of the experiment died by the end of the experiment. A value of -100 means all cells are dead at the end of the experiment.
NCI-60 Human Tumor Cell Lines Screen was performed using the standard one-dose NCI protocol, which is described in more detail at https://dtp.cancer.gov/discovery_development/nci-60/default.htm.
Compounds with GIPRCNT values below 10 were considered active. Activity score was based on GIPRCNT using the following formula: […]
Score is 0 for GIPRCNT values of 100 or above, 50 for GIPRCNT values of 0, and 100 for GIPRCNT values of -100.

Compound | growth
COc1cc(Cl)cc(-c2nn(C(=O)NS(=O)(=O)c3ccccc3)cc2-c2ccncc2)c1 | 94.6%
c1nc(N2CCOCC2)c2[nH]ccc2n1 | 107%
CCN(CC)c1cc(N)c(Cc2c(N)cc(N(CC)CC)cc2Cl)c(Cl)c1 | 51.5%
CC1=CC[C@@H]2C(C)(C)[C@@H](O)CC[C@@]2(C)[C@@H]1COc1ccc2ccc(=O)oc2c1 | 41.7%
Brc1ccc2c(c1)CN(C1CCCCC1)CO2 | 107%
Cc1nc(-c2ccccc2)sc1CC#N | 102%
O=C(CSc1nc2ccc([N+](=O)[O-])cc2[nH]1)Nc1ccc(F)c(Cl)c1 | 19%
CNC(=O)c1cc(Oc2cccc3nc(NC(=O)Nc4cc(C(F)(F)F)cc(C(F)(F)F)c4)ccc23)ccn1 | 73.3%
COc1ccc(-c2ccc(NNC(=O)c3ccc(F)cc3)nn2)cc1OC | 79.5%
CCc1ccc(-c2ccc(COc3ccc(CC4SC(=O)NC4=O)cc3)cc2)cc1 (stereo not given) | 61.3%
COc1cc(OC)cc(C(=O)Nc2cc(-c3cccnc3)nc(NCCCN3CCOCC3)n2)c1 | 90.8%
Cc1nc(Cl)c2c(n1)N(C)c1ccc(Cl)cc1C(C)C2 (stereo not given) | 90.3%
O=C(Nc1cc(F)cc2cccnc12)c1cnc(N2CCNCC2)cn1 | 26.3%
CCOC(=O)c1nn(C2CCCCO2)c2ccc(NC(=O)CN3CCOCC3)cc12 (stereo not given) | 1.49% (active)
C[n+]1c2ccccc2nc2c(N)cc(N)cc21 | 58.8%
COc1cc2c(cc1OCCCN1CCN(CCCOc3cc4c(cc3OC)C(=O)N3C[C@H](F)C[C@H]3C=N4)CC1)N=C[C@@H]1C[C@@H](F)CN1C2=O | -28.1% (active)
COc1ncnc2c(-c3ccccc3)cn(COCc3ccccc3)c12 | 41.1%
CCN(CC)CC(C)Nc1ccc(C)c2sc3ccccc3c(=O)c12 (stereo not given) | 34.4%
O=C1/C(=C\c2cccn2Cc2ccccc2)c2ccccc2N1c1c(Cl)cccc1Cl | 92.9%
Nc1ccc2c(c1)Cc1cc(NC(=O)C(F)(F)F)ccc1-2 | 86.3%

Compound | growth
COc1cc2c(=O)[nH]c3cc([N+](=O)[O-])ccc3c2cc1[N+](=O)[O-] | 46.5%
Oc1c(CNCCNCc2cc(Cl)cc(Cc3ccccc3)c2O)cc(Cl)cc1Cc1ccccc1 | 8.47% (active)
CN(C)Cc1ccc[nH]1 | 118%
O=C(Nc1ccc(C(=O)/C=C/c2ccc(N3CCOCC3)cc2)cc1)Nc1ccc([N+](=O)[O-])cc1 | 84.4%
Clc1ccc2nc(-c3ccc(-c4ccc(/C=N/NC5=NCCN5)cc4)s3)cn2c1 | 76.3%
Cc1ccc(N)c(O)c1 | 77.9%
O=C(O)c1cn(C2CC2)c2cc(N3CCN(Cc4cc(Cl)ccc4O)CC3)c(F)cc2c1=O | 45.9%
Nc1nc(Cl)c2ncn(Cc3cc4c(cc3I)OCO4)c2n1 | 26.3%
O=C(N/N=C\c1cc(Cl)ccc1O)N/N=C/c1cc(Cl)ccc1O | 27.4%
CCCCN(CCCC)CC(O)c1ccc(OCc2ccccc2)c2ccccc12 (stereo not given) | 72.7%
CN(C)c1ccc(-c2ccc(-c3ccc(C(=N)N)cc3)s2)cc1 | -22.5% (active)
CN(C)C(=S)Sc1ccc([N+](=O)[O-])cc1[N+](=O)[O-] | 4.55% (active)
CC(C)(C)c1cc(C(=O)Nc2ccccc2C(=O)NCCN)cc(C(C)(C)C)c1 | -8.48% (active)
CNc1cc(C(=O)O)nc(NC)n1 | 100%
C=CCc1nc2ccccc2s1 | 84.1%
O=C(O)c1ccccc1C(F)(F)F | 108%
Cc1c(Cn2cc(COc3ccc(Br)cc3)nn2)c(C)c(Cn2cc(COc3ccc(Br)cc3)nn2)c(C)c1Cn1cc(COc2ccc(Br)cc2)nn1 | 83%
N=C(N)c1ccc(-c2ccc(-c3ccc(-c4cccs4)s3)s2)cc1F | 26.8%
CCOC(CNC(=O)c1cccc([N+](=O)[O-])c1)OCC | 111%
COc1ccc2nc3ccccc3c(NCCNCCO)c2c1 | 10.9%
